In the supplement of paper PMC6555819 one finds PBM binding z-score data, which are given here for 40 sequences.

One assay relates to FXR:RXRa (NR concentration 270 nM, RXRa partner concentration 90 nM). In words: PBM binding z-score (relative to random genomic background probes); higher = stronger binding; sequences stand for … in GC…GCGATTGACAGCGTAGAATGAAGG
Summed up: (§1)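 Ligand-free nuclear receptor dimers were applied to custom Agilent 4×180K protein-binding microarrays whose double-stranded probes carried direct-repeat seeds, single-nucleotide variants, half-site ablations and random human genomic background sequences in 34-nt variable regions. Incubation lasted 1 h. Binding z-scores were computed against the random background probes from regression-normalized fluorescence.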
In turn, TCGAGTAGGTTAGGGGCATTCACAATGGCGTCGA registered a PBM binding z-score of 0.495.
On to TCAAATAGGTAAACAGGTGAAAGTCCGTAAGTTA, for which the PBM binding z-score was determined as 0.954.
CTACCAAGGTGAACAAGGTCGGTGATTACTATTC gave a PBM binding z-score of 0.778.
With GCATATAGGTAATACAAGGTGAATGTCCGATTGT, the PBM binding z-score came out at 1.08.
The sequence CATCAAAGTTCAAGGTAACGTAACAGAAAGCAGC showed a PBM binding z-score of 6.68.
Consider ATATGTAGGTTAGCTGGGATCATTCAGACTAGGC, for which the PBM binding z-score amounted to 0.641.
Take ACTTACGGTTCAACGAGGTTATAGCACGCGTATA: the PBM binding z-score stood at 2.96.
On the same count and under the same terms, the result for CCTACTCGGCCAAAGGTCATTGATTCCAATGCTC reads 4.86; that for CCTAGTTGGTCAGGAGGTGACACACCGGATATGA, 0.076; that for TGACCAAGGTGAAGGTCGTTGATCCCTCTGTAGA, 2.13.
In turn, GGAACGAGGGCATACGAGTTGATAGCATGGCGAT showed a PBM binding z-score of 1.33.
As for TCTATTAGTTGAAGGGCGACCGACGAGTCCGTTT, the PBM binding z-score came out at 0.994.
Consider TCTTGTAGATCAAGCAGGTTGAGAAAGCCTGAGT, for which the PBM binding z-score is 0.128.
Take ACAGACAGGTGATGAATGTAACTCAGGCTATCAT: the PBM binding z-score is -0.237.
In the case of AGAATGAGGTTACCACAGATCAGGGAAACGCTTG, the PBM binding z-score stood at 1.97.
In the case of ACAGACAGGTGAGGAAGGTAACTCAGGCTATCAT, the PBM binding z-score came to 0.118.
In the case of GATACAGGGTCAAGCCCAGAGTACGCGTATTGAT, the PBM binding z-score was 7.02.
Sequence CCTTACGGGTCAAGGCTATAGCACGGGTGGTACG displayed a PBM binding z-score of 5.49.
Consider CCTAGTTGGTCAGTAGGTCACACACCGGATATGA, for which the PBM binding z-score was 1.75.
Regarding AATCGGAGGACAAAGGTCAGAGCTACGCCAGTGA, the PBM binding z-score was determined as 4.21.
The sequence CAAACTAGGTCAAGAGGACAAAGTCCGCTTCCCG registered a PBM binding z-score of 3.92.
For CCTAGCAGGCCAGGGTCATTCAAGCATTTCGCTT, the PBM binding z-score was 2.69.
On to CCTCCTGGGCCAAGGTCATTGATCAGTCAAAGCA, for which the PBM binding z-score came to 2.96.
The same measure, in the same setting: the result for ATCTCTGGGTAAAGTTCAGTGAAAGATCGATAGA reads 1.19; that for CTCGAAAGGTTGTGCTCAGGTGAGTATACCAAAC, 0.895.
The sequence ATCGAAAGGTCGTGAGGTGAGTATTCAGAAAGGC returned a PBM binding z-score of 5.34.
AGAATGAGGTTACCAACGATCAGGGAAACGCTTG registered a PBM binding z-score of 1.58.
On the same count and under the same terms, the result for TCATCTAGGTAAAAGGTGAAAGTCGGTGTGGTAA reads 1.68; that for TCTAGCAGGCCAGAGGGTCTCTCAAGAGGTACGG, -1.4.
With CAAACTAGGTCACCGGAAGGTCACAGTCCGCATG, the PBM binding z-score came out at 6.17.
As to ATCTCTAGGAAAAAGTTCAGTGAATCCCGAGGAT, the PBM binding z-score stood at 0.0166.
Take TCTAGTTGGTTAAAGGTCACACACTCGAAATGCG: the PBM binding z-score is 5.51.
CGTCGAAGGTCAAGGTCAGTGAAAGAGACTCGAA registered a PBM binding z-score of 7.03.
CCGACTGGGGCAAGGTTACCAGAACGCACAGCCA registered a PBM binding z-score of 0.168.
In turn, TCTTGTAGATCAAAGGTGAAGAAAGCCGAAGCCT came in with a PBM binding z-score of 0.848.
With ATATGTAGGTTAGCTGGGGTCATTCGGACTAGGC, the PBM binding z-score turned out to be 4.85.
The sequence TCTCGGAGGACTCGAAGGTCAGAGCTTTCCAGAG showed a PBM binding z-score of 0.838.
CCGAGTAGGTGATGGGGCATTCAGGCAACGGTGA: the PBM binding z-score was -0.0189.
The sequence TCGAGTAGGGTAGGGGCATTCAGAATGGCGTCGA registered a PBM binding z-score of 0.264.
TCATATACGTAAAAGGTGAAAGTCGGTGTGGTAA displayed a PBM binding z-score of 1.58.

The next assay relates to LXRa:RXRa (NR concentration 270 nM, RXRa partner concentration 90 nM). The assay is described as above. The procedure, abridged:
as §1
TCGAGTAGGTTAGGGGCATTCACAATGGCGTCGA came in with a PBM binding z-score of 0.167.
TCAAATAGGTAAACAGGTGAAAGTCCGTAAGTTA had a PBM binding z-score of 0.935.
For CTACCAAGGTGAACAAGGTCGGTGATTACTATTC, the PBM binding z-score was 0.251.
In turn, GCATATAGGTAATACAAGGTGAATGTCCGATTGT showed a PBM binding z-score of 1.54.
The sequence CATCAAAGTTCAAGGTAACGTAACAGAAAGCAGC yielded a PBM binding z-score of 5.7.
For ATATGTAGGTTAGCTGGGATCATTCAGACTAGGC, the PBM binding z-score is 0.823.
ACTTACGGTTCAACGAGGTTATAGCACGCGTATA showed a PBM binding z-score of 3.15.
In the case of CCTACTCGGCCAAAGGTCATTGATTCCAATGCTC, the PBM binding z-score was found to be 5.54.
CCTAGTTGGTCAGGAGGTGACACACCGGATATGA: the PBM binding z-score was found to be 0.0334.
On the same count and under the same terms, the result for TGACCAAGGTGAAGGTCGTTGATCCCTCTGTAGA reads 1.77.
In turn, GGAACGAGGGCATACGAGTTGATAGCATGGCGAT registered a PBM binding z-score of 0.61.
The sequence TCTATTAGTTGAAGGGCGACCGACGAGTCCGTTT yielded a PBM binding z-score of 1.03.
Take TCTTGTAGATCAAGCAGGTTGAGAAAGCCTGAGT: the PBM binding z-score was determined as 0.187.
On the same count and under the same terms, the result for ACAGACAGGTGATGAATGTAACTCAGGCTATCAT reads -0.163; that for AGAATGAGGTTACCACAGATCAGGGAAACGCTTG, 6.39; that for ACAGACAGGTGAGGAAGGTAACTCAGGCTATCAT, -0.0457.
Sequence GATACAGGGTCAAGCCCAGAGTACGCGTATTGAT returned a PBM binding z-score of 4.26.
On the same count and under the same terms, to CCTTACGGGTCAAGGCTATAGCACGGGTGGTACG belongs 3.26.
CCTAGTTGGTCAGTAGGTCACACACCGGATATGA registered a PBM binding z-score of 1.75.
AATCGGAGGACAAAGGTCAGAGCTACGCCAGTGA gave a PBM binding z-score of 4.44.
In turn, CAAACTAGGTCAAGAGGACAAAGTCCGCTTCCCG had a PBM binding z-score of 2.83.
Sequence CCTAGCAGGCCAGGGTCATTCAAGCATTTCGCTT registered a PBM binding z-score of 2.29.
Sequence CCTCCTGGGCCAAGGTCATTGATCAGTCAAAGCA yielded a PBM binding z-score of 2.89.
In turn, ATCTCTGGGTAAAGTTCAGTGAAAGATCGATAGA yielded a PBM binding z-score of 1.87.
In turn, CTCGAAAGGTTGTGCTCAGGTGAGTATACCAAAC showed a PBM binding z-score of 0.617.
Still for that read-out and setting: to ATCGAAAGGTCGTGAGGTGAGTATTCAGAAAGGC belongs 4.08; to AGAATGAGGTTACCAACGATCAGGGAAACGCTTG, 5.96; to TCATCTAGGTAAAAGGTGAAAGTCGGTGTGGTAA, 1.89.
In the case of TCTAGCAGGCCAGAGGGTCTCTCAAGAGGTACGG, the PBM binding z-score is -0.676.
On to CAAACTAGGTCACCGGAAGGTCACAGTCCGCATG, for which the PBM binding z-score amounted to 5.52.
Turning to ATCTCTAGGAAAAAGTTCAGTGAATCCCGAGGAT, the PBM binding z-score was 0.275.
On to TCTAGTTGGTTAAAGGTCACACACTCGAAATGCG, for which the PBM binding z-score was 5.54.
On the same count and under the same terms, to CGTCGAAGGTCAAGGTCAGTGAAAGAGACTCGAA belongs 5.5; to CCGACTGGGGCAAGGTTACCAGAACGCACAGCCA, 0.506; to TCTTGTAGATCAAAGGTGAAGAAAGCCGAAGCCT, 1.05.
As to ATATGTAGGTTAGCTGGGGTCATTCGGACTAGGC, the PBM binding z-score is 5.8.
Sequence TCTCGGAGGACTCGAAGGTCAGAGCTTTCCAGAG came in with a PBM binding z-score of 0.984.
Turning to CCGAGTAGGTGATGGGGCATTCAGGCAACGGTGA, the PBM binding z-score was -0.218.
As to TCGAGTAGGGTAGGGGCATTCAGAATGGCGTCGA, the PBM binding z-score stood at 0.12.
The same measure, in the same setting: the result for TCATATACGTAAAAGGTGAAAGTCGGTGTGGTAA reads 1.77.
